Measured values reported in the supplement of paper PMC10849652.
About 7,900 targets were measured; listed, in parts, are those with a hit and a random draw of the rest. About 0.6% of all pairs of compound and target were hits. Values without a mark were called inactive.

Key:
Test in all cases: log2 fold change, soluble protein after heating vs DMSO (PISA); higher = thermal stabilisation; K562 cells, 10 uM, 30 min; active = over 0.2 and 3.5 SD of the protein, either way, in both replicates (recomputed)
[1] = compound: CC1=C(C=C(C=C1)NC(=O)C2=CC(=CC=C2)C(C)(C)C#N)NC3=CC4=C(C=C3)N=CN(C4=O)C
Outline: (§1)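 Values are thermal stability changes relative to control samples and are taken from duplicates. They are stated as log2 fold changes. Before quantification by TMTpro 16plex LC-MS/MS with equalised channel sums, K562 cells at 2×10^6 cells/mL were treated with 10 μM compound for 30 min, heated in aliquots for 3 min across 48°C-58°C, pooled, extracted in PBS with 0.5% NP-40 at 4°C, and centrifuged at 21,000xg for 90 min to give the soluble supernatant.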

[2] = compound: CC1=C(C=C(C=C1)NC(=O)C2=CC(=CC=C2)N(C)C)NC(=O)C3=CC=C(C=C3)O
Outline: as §1

[3] = compound: CC1=CC=C(C=C1)SC2=C3C=C(SC3=CN=C2)C(=O)N
Outline: as §1

[4] = compound: CC1=NC(=CC=C1)C2=C(N=C(N2)C(C)(C)C)C3=CC4=NC=CN=C4C=C3
Outline: as §1

Nexturastat A = compound: CCCCN(Cc1ccc(C(=O)NO)cc1)C(=O)Nc1ccccc1 [Nexturastat A]
Outline: as §1

vemurafenib = compound: CCCS(=O)(=O)Nc1ccc(F)c(C(=O)c2c[nH]c3ncc(-c4ccc(Cl)cc4)cc23)c1F [vemurafenib]
Outline: as §1

[5] = compound: CCCS(=O)(=O)Nc1ccc(F)c(C(=O)c2c[nH]c3ncc(Cl)cc23)c1F
Outline: as §1

[6] = compound: CCCc1cc(C)[nH]c(=O)c1CNC(=O)c1cc(-c2ccnc(N3CCN(C)CC3)c2)cc2c1cnn2C(C)C
Outline: as §1

givinostat = compound: CCN(CC)Cc1ccc2cc(COC(=O)Nc3ccc(C(=O)NO)cc3)ccc2c1 [givinostat]
Outline: as §1

barasertib = compound: CCN(CCCOc1ccc2c(Nc3cc(CC(=O)Nc4cccc(F)c4)[nH]n3)ncnc2c1)CCOP(=O)(O)O [barasertib]
Outline: as §1

[7] = compound: CC[C@@H]1C(=O)N(C)c2cnc(Nc3ccc(C(=O)NC4CCN(C)CC4)cc3OC)nc2N1C1CCCC1
Outline: as §1

volasertib = compound: CC[C@@H]1C(=O)N(C)c2cnc(Nc3ccc(C(=O)N[C@H]4CC[C@H](N5CCN(CC6CC6)CC5)CC4)cc3OC)nc2N1C(C)C [volasertib]
Outline: as §1

[8] = compound: CC[C@H](C)N1C=C(C2=C(C=C(C=C21)C3=CN=C(C=C3)N4CCNCC4)C(=O)NCC5=C(C=C(NC5=O)C)C)C
Outline: as §1

epoxomicin = compound: CC[C@H](C)[C@@H](C(=O)N[C@@H]([C@@H](C)O)C(=O)N[C@@H](CC(C)C)C(=O)[C@]1(CO1)C)NC(=O)[C@H]([C@@H](C)CC)N(C)C(=O)C [epoxomicin]
Outline: as §1

[9] = compound: CCn1c(C(=O)N(C2CC2)C2CC2)cc2c3c(ncn3C)c(Nc3cc(C)n(C)n3)nc21
Outline: as §1

[10] = compound: CCn1cc(-c2ccnc3[nH]c(-c4cccc(CN(C)C)c4)cc23)c(-c2ccc(NC(=O)N(C)C)cc2)n1
Outline: as §1

[11] = compound: CN(C)CC(=O)Nc1ccc2[nH]c(=O)c3ccccc3c2c1
Outline: as §1

rosiglitazone = compound: CN(CCOC1=CC=C(C=C1)C[C@H]2C(=O)NC(=O)S2)C3=CC=CC=N3 (racemic) [rosiglitazone]
Outline: as §1

[12] = compound: CN1C2=C(C3=C1C(=O)N(N=C3)CC4=CC(=CC=C4)N)SC(=C2)S(=O)C
Outline: as §1

[13] = compound: CN1CCC(CNc2ccc3ncc(-c4cccc(OC(F)(F)F)c4)n3n2)CC1
Outline: as §1

CLCN3 (UniProt P51790)
UniProt P51790, sequence (P51790 whole entry, looked up): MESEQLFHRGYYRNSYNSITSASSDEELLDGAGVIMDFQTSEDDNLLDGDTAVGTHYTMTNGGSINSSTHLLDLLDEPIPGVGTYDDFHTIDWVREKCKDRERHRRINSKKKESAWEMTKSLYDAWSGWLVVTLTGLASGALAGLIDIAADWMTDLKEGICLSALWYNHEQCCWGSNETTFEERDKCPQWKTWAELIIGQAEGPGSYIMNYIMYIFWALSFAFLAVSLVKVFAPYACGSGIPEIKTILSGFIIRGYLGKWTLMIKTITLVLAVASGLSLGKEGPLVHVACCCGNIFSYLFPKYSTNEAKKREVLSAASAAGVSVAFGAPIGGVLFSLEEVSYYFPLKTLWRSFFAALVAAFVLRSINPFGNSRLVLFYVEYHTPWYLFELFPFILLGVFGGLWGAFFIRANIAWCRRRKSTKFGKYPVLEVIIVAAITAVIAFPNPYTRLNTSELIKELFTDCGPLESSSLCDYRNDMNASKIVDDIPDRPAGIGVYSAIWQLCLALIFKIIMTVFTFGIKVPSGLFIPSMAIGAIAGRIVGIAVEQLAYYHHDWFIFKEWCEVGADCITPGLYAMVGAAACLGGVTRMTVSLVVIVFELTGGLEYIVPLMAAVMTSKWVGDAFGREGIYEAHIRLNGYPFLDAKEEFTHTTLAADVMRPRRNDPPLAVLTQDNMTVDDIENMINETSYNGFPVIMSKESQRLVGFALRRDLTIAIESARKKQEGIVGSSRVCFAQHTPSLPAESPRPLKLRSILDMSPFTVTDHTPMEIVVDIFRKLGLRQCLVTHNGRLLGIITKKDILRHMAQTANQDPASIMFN
log2 fold change [1]: -0.03 | log2 fold change [2]: 0.046 | log2 fold change [3]: 0.015 | log2 fold change [4]: 0.034 | log2 fold change (Nexturastat A): -0.313 (active) | log2 fold change (vemurafenib): 0.014 | log2 fold change [5]: 0.009 | log2 fold change [6]: -0.107 | log2 fold change (givinostat): 0.02 | log2 fold change (barasertib): 0.053 | log2 fold change [7]: 0.036 | log2 fold change (volasertib): -0.095 | log2 fold change [8]: -0.037 | log2 fold change (epoxomicin): -0.015 | log2 fold change [9]: 0.013 | log2 fold change [10]: 0.065 | log2 fold change [11]: 0.011 | log2 fold change (rosiglitazone): -0.018 | log2 fold change [12]: -0.051 | log2 fold change [13]: -0.213

CHMP4C (UniProt Q96CF2)
UniProt Q96CF2, sequence (Q96CF2 whole entry, looked up): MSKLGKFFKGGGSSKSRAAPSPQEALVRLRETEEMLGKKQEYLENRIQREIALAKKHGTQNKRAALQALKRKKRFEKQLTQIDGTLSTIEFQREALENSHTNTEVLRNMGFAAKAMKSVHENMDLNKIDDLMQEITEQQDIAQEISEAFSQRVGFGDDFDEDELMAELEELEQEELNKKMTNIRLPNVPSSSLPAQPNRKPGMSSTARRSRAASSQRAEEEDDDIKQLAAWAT
log2 fold change [1]: -0.173 | log2 fold change [2]: -0.01 | log2 fold change [3]: 0.02 | log2 fold change [4]: 0.081 | log2 fold change (Nexturastat A): 0.443 (active) | log2 fold change (vemurafenib): 0.019 | log2 fold change [5]: -0.022 | log2 fold change [6]: -0.021 | log2 fold change (givinostat): -0.07 | log2 fold change (barasertib): 0.01 | log2 fold change [7]: -0.23 | log2 fold change (volasertib): -0.043 | log2 fold change [8]: -0.014 | log2 fold change (epoxomicin): -0.016 | log2 fold change [9]: 0.06 | log2 fold change [10]: -0.034 | log2 fold change [11]: 0.005 | log2 fold change (rosiglitazone): 0.028 | log2 fold change [12]: -0.206 | log2 fold change [13]: -0.089

CNOT4 isoform 6 (UniProt O95628)
UniProt O95628, sequence (O95628 whole entry, looked up): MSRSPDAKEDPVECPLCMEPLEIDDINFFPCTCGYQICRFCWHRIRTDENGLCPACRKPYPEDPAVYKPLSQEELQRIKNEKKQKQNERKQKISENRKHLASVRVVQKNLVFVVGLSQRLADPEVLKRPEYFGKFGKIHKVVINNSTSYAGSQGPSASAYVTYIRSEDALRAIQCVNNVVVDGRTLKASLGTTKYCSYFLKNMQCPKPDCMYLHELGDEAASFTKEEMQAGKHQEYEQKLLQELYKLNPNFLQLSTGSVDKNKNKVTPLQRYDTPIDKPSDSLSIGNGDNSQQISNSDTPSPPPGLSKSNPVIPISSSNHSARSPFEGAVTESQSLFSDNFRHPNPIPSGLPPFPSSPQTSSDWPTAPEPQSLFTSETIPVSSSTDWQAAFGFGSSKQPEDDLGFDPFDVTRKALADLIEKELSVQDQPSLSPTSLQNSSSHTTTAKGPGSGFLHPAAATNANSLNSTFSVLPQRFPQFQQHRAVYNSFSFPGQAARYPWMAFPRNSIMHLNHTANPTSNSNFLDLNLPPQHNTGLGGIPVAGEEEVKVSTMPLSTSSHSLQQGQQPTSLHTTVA
log2 fold change [1]: -0.056 | log2 fold change [2]: -0.012 | log2 fold change [3]: 0.005 | log2 fold change [4]: 0.023 | log2 fold change (Nexturastat A): -0.122 | log2 fold change (vemurafenib): -0.014 | log2 fold change [5]: -0.007 | log2 fold change [6]: -0.069 | log2 fold change (givinostat): -0.064 | log2 fold change (barasertib): 0.007 | log2 fold change [7]: -0.008 | log2 fold change (volasertib): -0.109 | log2 fold change [8]: 0.031 | log2 fold change (epoxomicin): 0.006 | log2 fold change [9]: 0.007 | log2 fold change [10]: -0.056 | log2 fold change [11]: 0.003 | log2 fold change (rosiglitazone): 0.036 | log2 fold change [12]: 0.028 | log2 fold change [13]: -0.095

COQ7 (UniProt Q99807)
UniProt Q99807, sequence (Q99807 whole entry, looked up): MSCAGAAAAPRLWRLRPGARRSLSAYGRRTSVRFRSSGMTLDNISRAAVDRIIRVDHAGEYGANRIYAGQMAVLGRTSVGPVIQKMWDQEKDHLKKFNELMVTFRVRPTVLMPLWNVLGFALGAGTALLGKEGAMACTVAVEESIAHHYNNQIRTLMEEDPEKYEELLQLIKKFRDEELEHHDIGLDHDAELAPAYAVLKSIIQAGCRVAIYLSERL
log2 fold change [1]: 0.028 | log2 fold change [2]: 0.086 | log2 fold change [3]: 0.02 | log2 fold change [4]: 0.018 | log2 fold change (Nexturastat A): -0.068 | log2 fold change (vemurafenib): -0.002 | log2 fold change [5]: -0.061 | log2 fold change [6]: -0.034 | log2 fold change (givinostat): -0.091 | log2 fold change (barasertib): 0.023 | log2 fold change [7]: -0.035 | log2 fold change (volasertib): -0.009 | log2 fold change [8]: -0.01 | log2 fold change (epoxomicin): 0.013 | log2 fold change [9]: -0.005 | log2 fold change [10]: -0.041 | log2 fold change [11]: -0.047 | log2 fold change (rosiglitazone): 0.038 | log2 fold change [12]: 0.023 | log2 fold change [13]: -0.05
